About 79,000 compounds went through this panel and 15% of them were active in at least one assay; those are over-represented in the sample as a whole. Cut-off read from the data, not from the text of the source: active = growth inhibition above about 70%; inactive = the rest. Where a SMILES comes first, the peptide text is derived from it. Bridges are numbered along the chain shown (N, C = ends).
Tests used:
[1] = NCI Yeast Anticancer Drug Screen. Data for the rad50 strain (AID 155);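 note: 0% = growth of vehicle-only cultures of the same strain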; settings: S. cerevisiae rad50 strain growth inhibition; at 50.0 µM; stronger effect = higher value
In short: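 Vehicle-treated cultures provide the reference for the growth inhibition reported for compound-exposed, repair-deficient yeast.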

[2] = NCI Yeast Anticancer Drug Screen. Data for the mec2-1 strain (AID 157); settings: S. cerevisiae mec2-1 strain, at 50.0 µM, stronger effect = higher value
In short: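 Vehicle-treated cultures served as reference for growth inhibition of compound-exposed mec2-1 yeast.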

[3] = NCI Yeast Anticancer Drug Screen. Data for the sgs1 mgt1 strain (AID 161);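 note: 0% = growth of cultures given vehicle only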; settings: S. cerevisiae sgs1 mgt1 strain, at 50.0 µM, stronger effect = higher value
In short: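 Inhibition of yeast growth, normalised to vehicle-treated controls, is reported for a strain bearing genetic alterations in DNA damage repair.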

[4] = NCI Yeast Anticancer Drug Screen. Data for the cln2 rad14 strain (AID 165);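 note: 0% = growth equal to vehicle treated cultures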; settings: S. cerevisiae cln2 rad14 strain, at 50.0 µM, stronger effect = higher value
In short: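 Each compound was tested on cln2 rad14 yeast. Inhibition of growth was calculated against vehicle-exposed controls.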

[5] = NCI Yeast Anticancer Drug Screen. Data for the bub3 strain (AID 167); settings: S. cerevisiae bub3 mutant strain, at 50.0 µM, stronger effect = higher value
In short: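 Mutant yeast screening strain plus compound; vehicle-treated cultures serve as the 0% inhibition reference.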

[6] = NCI Yeast Anticancer Drug Screen. Data for the mlh1 rad18 strain (AID 175); settings: S. cerevisiae mlh1 rad18 strain growth inhibition; at 50.0 µM; stronger effect = higher value
In short: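 Vehicle-treated cultures served as the reference for growth inhibition in a yeast strain carrying DNA damage repair alterations exposed to each compound.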

Measured: growth inhibition

CC1=CCCCC1(C)/C(C)=N/Nc1ccc([N+](=O)[O-])cc1[N+](=O)[O-] (configuration not stated)
inactive: [1] 2.05% | [2] 7.3% | [3] 2.8% | [4] 2.75% | [5] -1.4% | [6] -15.3%

O=C(CCNC(=O)OCc1ccccc1)NC(Cc1ccccc1)C(=O)OCc1ccccc1 (configuration not stated)
inactive: [1] -0.9% | [2] -14.2% | [3] 4.55% | [4] -15.3% | [5] 2.4% | [6] 7.65%

O=C(/C=C/c1ccccc1)c1ccc(O)cc1O
inactive: [1] -27.3% | [2] -13.2% | [3] 14.8% | [4] -27.1% | [5] 1.65% | [6] 2.1%

Cc1cccc(C(=O)N(C)C(c2ccco2)P(=O)(c2ccccc2)c2ccccc2)c1 (configuration not stated)
inactive: [1] 19.9% | [2] -16.4% | [3] 68.2% | [4] 27.1% | [5] 33.1% | [6] 2.9%

O=C1NC(=O)C(c2ccccc2)(C2CCOCC2)N1 (configuration not stated)
inactive: [1] 11.1% | [2] 3.05% | [3] -2.65% | [4] -54.9% | [5] -9.65% | [6] 28.4%

S=C(OCCCCCn1cnc2c(=S)nc[nH]c21)Oc1ccccc1
inactive: [1] -13% | [2] 16% | [3] 7.1% | [4] -45.8% | [5] -5.25% | [6] -12.7%

NCCNCC(O)CO (configuration not stated)
inactive: [1] -2.4% | [2] -18.6% | [3] -21.4% | [4] -9.5% | [5] 3.9% | [6] 6.15%

CCN(CC)CCNc1ccc2ncn3c4c(OC)cccc4c(=O)c1c23
inactive: [1] 2.7% | [2] -17.1% | [3] 21.8% | [4] 18.4% | [5] -46.8% | [6] 67.2%

CCC/C=C(\CC)COC(=O)Nc1ccccc1
inactive: [1] -1.15% | [2] -19.6% | [3] -9.55% | [4] -47.9% | [5] -31.1% | [6] -1.75%

CN(Cc1cccc(Cl)c1)C(=O)Nc1ccccc1Cl
inactive: [1] -1.25% | [2] 48.8% | [3] 47.5% | [4] -21% | [5] 34.6% | [6] 53.4%

CCCCCCCCC(Cl)C(Cl)CCCCCCCC(=O)OC (configuration not stated)
inactive: [1] -30.2% | [2] -33% | [3] -20.3% | [4] -13.8% | [5] -5.15% | [6] -22.1%

Cc1ccc(S(=O)(=O)OCC2CCC(COS(=O)(=O)c3ccc(C)cc3)O2)cc1 (configuration not stated)
inactive: [1] -4.9% | [2] -14.4% | [3] -4.85% | [4] 10.7% | [5] -0.35% | [6] -6.9%

OC(CI)C1OCOC2COCOC21 (configuration not stated)
inactive: [1] -3.2% | [2] 4.5% | [3] 13.1% | [4] -4% | [5] 16.1% | [6] -3.75%

CS(=O)(=O)OCCCCOS(=O)(=O)CF
inactive: [1] -36.9% | [2] -35% | [3] -31.4% | [4] -14.2% | [5] -8.7% | [6] -20%

CC1CC2=C(C(=O)c3ccccc3C2=O)C(C)O1 (configuration not stated)
inactive: [1] 3.15% | [2] -29.5% | [3] -4.4% | [4] -31.7% | [5] 41.5% | [6] 9.1%

COc1ccc(C(=O)CC2=Nc3nnc(CCCCCCCc4nnc5n4C(=O)C(CC(=O)c4ccc(OC)cc4)=N5)n3C2=O)cc1
inactive: [1] -5.95% | [2] -1.9% | [3] -16.4% | [4] 18.9% | [5] 0.1% | [6] -24.1%

Cc1ccc(C(=O)N(C(C)C)C(C)C)cc1N=NN(C)C
inactive: [1] -10% | [2] -30.6% | [3] -31.1% | [4] 12.2% | [5] -20.6% | [6] -23.7%

O=C(/C=C\c1ccccc1)c1ccc(-c2cccc(-c3ccccc3)c2)cc1
inactive: [1] -8.55% | [2] 7.95% | [3] 7.5% | [4] -17.4% | [5] -3.15% | [6] -11.1%

NC(=O)NN/C=C(/C=Nc1ccccc1)[N+](=O)[O-]
inactive: [1] 17.4% | [2] 7.35% | [3] 1.2% | [4] 5.35% | [5] 6.55% | [6] 0.95%

C=CCS(=O)(=O)c1ccc(Cl)cc1
inactive: [1] 1.95% | [2] 2.25% | [3] -20.5% | [4] -24.6% | [5] 0.95% | [6] -22.2%

NC(=O)c1sc(N2CCCC2)nc1N
inactive: [1] 13.2% | [2] 23.9% | [3] 22.1% | [4] 0.95% | [5] 9.8% | [6] 9.05%

CC(Oc1ccc2cc(C(=O)c3ccccc3)c(=O)oc2c1)C(=O)O (configuration not stated)
inactive: [1] -4.25% | [2] 3.75% | [3] 19.2% | [4] 32.9% | [5] -0.1% | [6] 44.9%

COc1ccc(/C=N/CCl)cc1
inactive: [1] -1.55% | [2] 2% | [3] 7.05% | [4] -49.3% | [5] -22.1% | [6] -1.2%

CNn1c(-c2ccc(C)cc2)n[nH]c1=O
inactive: [1] 8.95% | [2] 0.25% | [3] -5.95% | [4] 4.15% | [5] 18.7% | [6] 19.9%

CC(NCCOc1ccccc1)c1ccccc1 (configuration not stated)
inactive: [1] 9.1% | [2] 33.4% | [3] 3.2% | [4] 10.7% | [5] -0.75% | [6] 9.25%

COC(=O)C1CCC(=O)NCCCCC(NC(=O)C(N)CC(=O)O)C(=O)N1 (stereo not drawn) (H-Asp-Lys-Glu-OMe; lactam 2-3; configuration not given here)
inactive: [1] 5.4% | [2] 4% | [3] 11.3% | [4] -1.9% | [5] 15.1% | [6] -27.9%

CC/C(=N/NC(=O)NN)c1ccc(Cl)cc1
inactive: [1] -2.2% | [2] 14.3% | [3] -1.2% | [4] -1.8% | [5] 22.6% | [6] 17.6%

CCC(C)(CC)OC(=O)c1ccc([N+](=O)[O-])cc1
inactive: [1] -0.35% | [2] -0.45% | [3] 5.05% | [4] -7.4% | [5] 2.85% | [6] 43.3%

COc1ccc2ccc3nonc3c2c1
inactive: [1] 17.1% | [2] 4.7% | [3] 9% | [4] -40.5% | [5] 6.4% | [6] 1.45%

Cc1cccc(Cl)c1NC(=O)C(Cl)Cl
inactive: [1] 6.35% | [2] 9.75% | [3] 8% | [4] 4.55% | [5] 17.3% | [6] 14.9%

CCOC(=O)C1C=C1C(C)(C)O (configuration not stated)
inactive: [1] -15.4% | [2] 9.3% | [3] -13.1% | [4] 1% | [5] 3.9% | [6] -32.9%

O=c1[nH]nc(S(=O)(=O)c2ccccc2)c(=O)[nH]1
inactive: [1] 13.2% | [2] -6.45% | [3] -1.7% | [4] -10.6% | [5] 9.3% | [6] -3.2%

CCCC(C)(C)CO
inactive: [1] 1.75% | [2] 1.35% | [3] -1.85% | [4] 5.6% | [5] 9.3% | [6] 5.75%

COc1ccc2c(c1)C(=O)C1CCC(=O)N1C2c1ccc2c(c1)OCO2 (configuration not stated)
inactive: [1] -9.65% | [2] 18.3% | [3] 10.2% | [4] 5.9% | [5] 47.1% | [6] -0.3%

CC(=O)OCc1c(COC(C)=O)c(-c2ccc(Cl)c(Cl)c2)n2c1CCC2
inactive: [1] 14.8% | [2] -17.1% | [3] 3.2% | [4] 16.7% | [5] -21.3% | [6] 13.2%

CCN(CC)N1C(=O)[N+](CC)(CC)N=C1[O-]
inactive: [1] -8.55% | [2] 4.15% | [3] -11.6% | [4] -30.8% | [5] -5.35% | [6] 2.05%

O=C(Nc1cccc(Cl)c1)OCC#CCOC(=O)Nc1cccc(Cl)c1
inactive: [1] -4% | [2] 11.6% | [3] 1.95% | [4] -10.8% | [5] 0.85% | [6] 11.2%

CN(C)C12CCC(c3ccccc31)c1ccccc12
inactive: [1] 29.8% | [2] 20.8% | [3] 27.4% | [4] 8.6% | [5] 36.5% | [6] 4.25%

CCCCCCCCCCCCCCCCCCOC(=O)C1CCCN1 (configuration not stated)
inactive: [1] -10% | [2] 22.9% | [3] 12.8% | [4] 3.15% | [5] 12.4% | [6] 8.6%

COC1=C(N=[N+]=[N-])C(=O)c2ccccc2C1=O
inactive: [1] 38% | [2] 8.95% | [3] 7.25% | [4] -34.2% | [5] -6.8% | [6] 16.1%

O=C(/C=C/c1ccccc1)NCC(O)CO (configuration not stated)
inactive: [1] 7.1% | [2] -2.95% | [3] -3.65% | [4] -0.3% | [5] 0.5% | [6] 11.7%

CC(=O)NC1C(O)C(NC(C)=O)C(OC(C)=O)C(OC(C)=O)C1OC(C)=O (configuration not stated)
inactive: [1] 33.4% | [2] -9.7% | [3] 4.1% | [4] -15.4% | [5] -0.15% | [6] 1.35%

From PubChem BioAssay (NCI)
